{
  "source": "PubChem BioAssay AID493087",
  "about": "(The Scripps Research Institute Molecular Screening Center, 2011)",
  "note": "Screen size: about 340,000 compounds; about 240 (0.071%) were called active. This is one part of a sample in which actives are shown more often than they occur.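 Rule for the calls: active = activation above the mean of all tested compounds plus 3 SD, set per screening campaign (cut at about 17% in these data); inactive = the rest.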",
  "data": [
    {"molecular_target": "Insulin-degrading enzyme (Homo sapiens) (UniProt P14735)", "sequence (P14735 whole entry, looked up)": "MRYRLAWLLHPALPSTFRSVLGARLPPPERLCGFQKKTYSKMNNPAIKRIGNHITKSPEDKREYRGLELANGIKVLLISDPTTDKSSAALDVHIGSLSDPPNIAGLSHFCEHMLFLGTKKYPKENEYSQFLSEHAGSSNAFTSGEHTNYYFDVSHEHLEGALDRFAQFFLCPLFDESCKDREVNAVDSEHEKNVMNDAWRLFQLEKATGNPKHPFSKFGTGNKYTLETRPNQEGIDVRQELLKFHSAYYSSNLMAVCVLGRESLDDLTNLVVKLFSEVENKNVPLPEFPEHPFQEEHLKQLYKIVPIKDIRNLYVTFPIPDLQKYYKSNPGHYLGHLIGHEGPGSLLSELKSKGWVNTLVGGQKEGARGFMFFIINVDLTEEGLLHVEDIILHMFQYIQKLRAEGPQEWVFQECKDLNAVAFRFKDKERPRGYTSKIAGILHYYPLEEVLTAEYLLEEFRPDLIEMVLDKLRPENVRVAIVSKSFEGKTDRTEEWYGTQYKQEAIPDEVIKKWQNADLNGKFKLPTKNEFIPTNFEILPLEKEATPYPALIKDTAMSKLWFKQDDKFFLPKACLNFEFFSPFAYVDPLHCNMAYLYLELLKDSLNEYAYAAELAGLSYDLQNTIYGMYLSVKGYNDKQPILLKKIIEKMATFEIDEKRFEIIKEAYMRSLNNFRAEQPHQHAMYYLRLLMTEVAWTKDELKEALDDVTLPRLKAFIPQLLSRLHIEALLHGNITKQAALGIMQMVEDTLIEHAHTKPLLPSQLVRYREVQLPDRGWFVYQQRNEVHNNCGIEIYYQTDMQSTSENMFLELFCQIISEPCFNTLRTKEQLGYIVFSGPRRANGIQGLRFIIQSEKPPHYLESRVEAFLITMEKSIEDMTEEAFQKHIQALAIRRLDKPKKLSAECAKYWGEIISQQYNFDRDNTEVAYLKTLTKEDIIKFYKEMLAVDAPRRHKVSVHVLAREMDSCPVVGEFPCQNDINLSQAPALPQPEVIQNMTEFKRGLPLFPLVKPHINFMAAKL", "test": "human IDE activators in live cells, primary screen, fluorescence polarization, HEK cells, FAbeta-B substrate (AID 493087)", "settings": "FAbeta-B cleavage, at 5.96 µM, stronger effect = higher value, 0% vehicle, 100% cell-free pure enzyme wells", "values": [
      {"smiles": "Cc1cccc(N2CCN(C(=O)c3cc4c(=O)[nH]c5ccccc5c4n3C)CC2)c1C", "activation": "0.68% (inactive)"},
      {"smiles": "Cc1noc(C)c1NC(=O)Nc1cccc2c1O[C@H](CN(C)S(=O)(=O)c1c(C)noc1C)[C@@H](C)CN([C@H](C)CO)C2=O", "activation": "-2.65% (inactive)"},
      {"smiles": "O=C(C1Cc2ccccc2CN1C(=O)c1ccco1)N1CCN(c2ccccc2)CC1", "note": "(stereo not given)", "activation": "4.46% (inactive)"},
      {"smiles": "COc1cccc(NC(=O)CC(c2ccc(OC(C)C)cc2)c2ccccc2OC)c1", "note": "(stereo not given)", "activation": "5.55% (inactive)"},
      {"smiles": "Cn1c(N)c(C(=O)COC(=O)/C=C/c2cccc(C(F)(F)F)c2)c(=O)n(C)c1=O", "activation": "4.24% (inactive)"},
      {"smiles": "CCN1CCN(c2cc3nc(C)n(Cc4ccccc4)c(=O)c3cc2NC(=O)c2ccccc2F)CC1", "activation": "2.61% (inactive)"},
      {"smiles": "N#Cc1ccccc1NC(=O)COc1c(Br)cc(Br)c2cccnc12", "activation": "-2.72% (inactive)"},
      {"smiles": "Cn1c(=O)n(C)c2cc(S(=O)(=O)Nc3ccc(F)cc3)ccc21", "activation": "4.63% (inactive)"},
      {"smiles": "CCOC(=O)C1CCN(S(=O)(=O)c2ccc3c(c2)N(C)C(=O)CC(=O)N3C)CC1", "activation": "4.32% (inactive)"},
      {"smiles": "Cc1ccc(NC(=O)C(c2ccccc2)N2CCN(C(=O)c3ccco3)CC2)cc1", "note": "(stereo not given)", "activation": "0.44% (inactive)"},
      {"smiles": "CN(C)C(=O)c1cc(Br)ccc1Cl", "activation": "7.04% (inactive)"},
      {"smiles": "Cc1cc(=O)oc(C)c1C(=O)NCCN(C)Cc1ccccc1", "activation": "-4.58% (inactive)"},
      {"smiles": "O=C(COC(=O)c1ccncc1)Nc1ccc2c(c1)OCO2", "activation": "3.58% (inactive)"},
      {"smiles": "CCN1CCN(C2CCCCC2NS(=O)(=O)c2ccc(Cl)cc2)CC1", "note": "(stereo not given)", "activation": "5.06% (inactive)"},
      {"smiles": "CCOC(=O)C1(CCOc2ccccc2)CCN(Cc2cc(OC)c(O)cc2Cl)CC1", "activation": "2.9% (inactive)"},
      {"smiles": "NS(=O)(=O)c1ccc(NC(=O)COC(=O)c2c3c(nc4ccccc24)/C(=C\\c2ccc4c(c2)OCO4)CCC3)cc1", "activation": "1.16% (inactive)"},
      {"smiles": "CC1CCC(NS(=O)(=O)c2ccc3c(c2)CC(=O)N3)CC1", "note": "(stereo not given)", "activation": "3.97% (inactive)"},
      {"smiles": "NC(=O)c1ccc(NC(=O)COC(=O)c2c3c(nc4ccccc24)/C(=C\\c2ccc4c(c2)OCO4)CCC3)cc1", "activation": "39.3% (active)"},
      {"smiles": "Cc1cccc(C(=O)NC(=S)N2CCN(c3ccc([N+](=O)[O-])cc3)CC2)c1", "activation": "7.97% (inactive)"},
      {"smiles": "O=C(Nc1nn(Cc2ccccc2F)cc1Br)c1cccs1", "activation": "2.02% (inactive)"},
      {"smiles": "CCOC(=O)/C=C/CN(C(=O)OC(C)(C)C)S(=O)(=O)N1CC=CC1", "activation": "34.8% (active)"},
      {"smiles": "COc1ccc2c(c1)c(=Cc1ccc(N(C)C)cc1)c1cc(-c3ccccc3)[n+](C)n12", "activation": "-19.1% (inactive)"},
      {"smiles": "Cc1cccc(NC(=O)c2cccc(C(=O)Nc3cccc(C)c3C)n2)c1C", "activation": "-1.85% (inactive)"},
      {"smiles": "O=C(O)CCc1cccnc1", "activation": "0.08% (inactive)"},
      {"smiles": "COC1C(CO)OC(n2cnc3c(=S)nc(N)[nH]c32)C1O", "note": "(stereo not given)", "activation": "-9.08% (inactive)"}
    ]}
  ]
}
